Measurements from PubChem BioAssay.

Each compound was assayed on Noggin (protein binding on small-molecule microarray) (assay: small molecules binding Noggin protein – biochemical, 635/667 nm fluorescence, primary screen (AID 1095;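 also: score merges 667 nm feature fluorescence with signal to noise over triplicate slides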)). Conditions: 635 nm fluorescence, higher = more signal.

Structure (SMILES)	composite z-score
CC[C@@H]1C=C(C(=O)O)[C@H](c2ccc(C)cc2)N1S(=O)(=O)c1ccc(C)cc1	0.634
COCC(=C=CC[C@@H](O)c1ccc(OCCO)cc1)C[C@@H](O)c1ccccn1	0.274
C=CCN1Cc2ccccc2[C@@H]2OC(c3ccc(OCCCO)cc3)=N[C@]2(CCS(=O)(=O)c2ccccc2)C1=O	0.704
COc1cc(OC)c(C(O)C2C=CC3C(=O)NC(=O)C3N2Nc2ccccn2)cc1Br (stereo unspecified)	0.458
COC(=O)[C@H](Cc1ccccc1)N[C@H](/C=C/C1CC1)[C@@H](O)Cc1ccccc1	0.195
O=C1C2C=CC(C(O)c3ccc4c(c3)OCO4)N(Nc3ccc([N+](=O)[O-])cc3)C2C(=O)N1c1ccccc1 (stereo unspecified)	-0.0077
CC(C)CNC(=O)[C@@]1(Cc2ccccc2I)c2ccccc2C(=O)N(Cc2ccccc2C(F)(F)F)[C@H]1c1ccc(CO)cc1	-0.518
COc1cc2c(cc1O)C(c1cccs1)N(Cc1cccc(OC(F)(F)F)c1)CC2 (stereo unspecified)	-0.648
C=C(/C(=C/C[C@H](OC(=O)c1ccncc1)c1ccc(OCCO)cc1)c1cc(C(=O)OC)ccc1OC)C(C)C	0.609
CC1CC/C=C\[C@H]2OC34C=CCN(Cc5ccccc5)C(=O)[C@H]3N(C(C)CO)C(=O)[C@@H]4C2C(=O)O1 (stereo partly specified)	0.392
CCOC(=O)C[C@H]1[C@H](OC(=O)c2ccc(-c3ccccc3)cc2)[C@@H](NC(=O)c2ccccc2)c2cc(OCCCO)ccc2N1C(=O)Cc1ccc(OC)cc1	0.23
COc1ccc(NN2C(C(O)c3ccc(N(C)C)cc3)C=CC3C(=O)N(C4CCCCC4)C(=O)C32)cc1 (stereo unspecified)	0.134
NC(=O)[C@@H]1[C@H]2C(=O)O[C@H](c3ccccc3)[C@H](c3ccccc3)N2[C@H](c2ccc(O)cc2)[C@@]12C(=O)Nc1ccc(C#CC3=CCCCC3)cc12	0.87
C=CCC(OC(C)=O)[C@@H]1[C@@H](N(Cc2ccc(-c3cccc(C(F)(F)F)c3)o2)C(=O)c2cccc3ccccc23)c2cc(OCCCO)ccc2N1C(=O)Cc1ccc2ccccc2c1 (stereo partly specified)	0.01
O=C1O[C@@H](c2ccccc2)[C@@H](c2ccccc2)N2[C@@H](c3ccccc3OCCO)[C@]3(C(=O)Nc4ccccc43)[C@@H](C(=O)O)[C@H]12	-0.314
O=C1OCCC/C=C\[C@H]2OC34C=CCN(c5ccc6ccccc6c5)C(=O)[C@H]3N(CCCCCO)C(=O)[C@@H]4C12 (stereo partly specified)	-0.766
Cc1ccc(S[C@]2(C(=O)NCC(C)C)CC(=O)N(Cc3cc(C(F)(F)F)cc(C(F)(F)F)c3)[C@@H]2c2ccc(CO)cc2)cc1	-0.671
COc1ccc([C@H]2C[C@H]3C(I)=C[C@@H]2C(=O)[C@]32CO2)cc1	0.387

Structure (SMILES)	composite z-score
C=CCNC(=O)[C@@H]1[C@H]2C(=O)O[C@H](c3ccccc3)[C@H](c3ccccc3)N2[C@H](c2ccc(OCCO)cc2)[C@@]12C(=O)N(C(=O)OCCOC)c1ccc(C#CCC(C(=O)OC)C(=O)OC)cc12	1.18
COc1ccc([Si](C)(C)[C@H]2[C@H](CCO)O[C@@]3(C(=O)N(Cc4ccccc4)c4ccc(N5CCCCC5=O)cc43)[C@@H]2C)cc1	1.23
C[N+](C)(C)CCCC[C@@H]1NC(=O)[C@@H]2C[C@H](C(=O)NCCCCCN)[C@H](c3ccc(O)cc3)N2C1=O	1.01
O=C1C2C=CC(C(O)c3ccc(-c4ccccc4)s3)N(Nc3ccccc3)C2C(=O)N1c1ccccc1 (stereo unspecified)	0.182
COc1ccc(C(=O)Nc2cccc(CN3C(=O)[C@]4(O[C@H](CCn5cc(CCO)nn5)[C@@H]([Si](C)(C)c5ccc(OC)cc5)[C@@H]4C)c4ccccc43)c2)cc1	0.367
COC(=O)[C@@]1(Cc2ccccc2)[C@H]2c3cc(C(=O)N4CCCC4)n(Cc4ccc(O)c(OC)c4)c3C[C@H]2CN1C(=O)c1ccccc1	-0.786
O=C(NCCN1CCOCC1)[C@@H]1c2ccccc2C(=O)N(Cc2cc(C(F)(F)F)cc(C(F)(F)F)c2)[C@H]1c1ccc(CO)cc1	-0.901
O=C1C2C=CC(C(O)c3cc(C(F)(F)F)cc(C(F)(F)F)c3)N(Nc3ccccc3)C2C(=O)N1c1ccccc1 (stereo unspecified)	-0.105
O=C1OCC=C[C@H]2OC34C=CCN(CCN5CCOCC5)C(=O)[C@H]3N(CCO)C(=O)[C@@H]4[C@@H]12 (stereo partly specified)	0.928
CCCCCCc1nc(-c2ccc(-c3ccc(Cl)c(Cl)c3)o2)cc2c1[Si](C(C)C)(C(C)C)O[C@H]2c1ccccc1	0.0792
O=C1C2C=CC(C(O)c3c(F)cccc3Cl)N(Nc3ccccc3F)C2C(=O)N1c1ccccc1 (stereo unspecified)	0.0424
COc1ccc(C(O)C2C=CC3C(=O)N(C)C(=O)C3N2NC(=O)OC(C)(C)C)c2ccccc12 (stereo unspecified)	-0.149
OCC1C=C(/C=C/c2ccccc2)CN1Cc1ccccc1Br (stereo unspecified)	0.876
CN1C(=O)C2C=CC(C(O)c3ccc(F)cc3)N(N(c3ccccc3)c3ccccc3)C2C1=O (stereo unspecified)	0.3
CC(=CC1CCCCC1)[C@@H](NC(=O)c1cccnc1)c1ccc(-c2ccccc2)cc1	-0.18
CCN(CC)c1ccc(N2CC=CC34O[C@@H]5C=CCOC(=O)[C@@H]5[C@H]3C(=O)N(CCCCCCO)[C@@H]4C2=O)cc1 (stereo partly specified)	-0.526
C=C(CCCC)/C(=C/C[C@H](OC(=O)c1ccncc1)c1ccc(OCCO)cc1)c1cc(C(=O)OC)ccc1OC	-0.395
COCCOC(=O)N1C(=O)[C@@]2(c3cc(C#CC4(O)CCCCCC4)ccc31)[C@H](c1ccccc1OCCO)N1[C@H](c3ccccc3)[C@H](c3ccccc3)OC(=O)[C@H]1[C@@H]2C(=O)N1CCc2cc(OC)c(OC)cc2C1	1.24
